G9a block = qHTS Assay for Inhibitors of Histone Lysine Methyltransferase G9a | Histone-lysine N-methyltransferase EHMT2 (Homo sapiens), Q96KQ7 | G9a H3K9 monomethylation, AlphaScreen, 2 h | Potency, µM (titrated, usually from 102 µM), hits mostly inhibitors | 8.8% of 350,000 active | AID 504332, 2011; further: nearly all actives have a fitted effect of over 75% in size
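G9a (20 nM) preincubated 15 min RT with compounds, then 500 nM biotinylated H3K9 peptide and 20 uM SAM added; 2 h RT reaction. Monomethyl-H3K9 product detected by AlphaScreen with anti-H3K9me1 antibody, streptavidin donor and anti-rabbit IgG acceptor beads.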
CtBP-E1A blk = qHTS Assay for Inhibitors of the CtBP/E1A Interaction. AlphaScreen GST-E1A/His-CtBP binding, 1536-well; hits give low values. 0.49% of 340,000 active. activity change, % (test concentration not listed). CtBP / adenovirus E1A interaction (AlphaScreen); in the data active means activity change below about -65%; inconclusive means mostly about -30% to -63%
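GST-E1A and His-tagged CtBP (125 nM each as 5X stock) were preincubated with pin-transferred compound for 2 h at 37 °C in the dark, then glutathione donor and nickel acceptor beads were added for 1 h before AlphaScreen reading.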
Six1-Eya2 inh = qHTS Assay for Inhibitors of the Six1/Eya2 Interaction; Homeobox protein SIX1 (Homo sapiens) + Protein phosphatase EYA2 (Homo sapiens), …; AlphaScreen GST-Six1/His-Eya2 binding, biochemical; hits give low values; activity change, % (concentration not given with the values); 0.56% of 360,000 active; in the data active means activity change below about -65%; inconclusive means mostly about -30% to -63%
Target sequence (O00167 whole entry, looked up): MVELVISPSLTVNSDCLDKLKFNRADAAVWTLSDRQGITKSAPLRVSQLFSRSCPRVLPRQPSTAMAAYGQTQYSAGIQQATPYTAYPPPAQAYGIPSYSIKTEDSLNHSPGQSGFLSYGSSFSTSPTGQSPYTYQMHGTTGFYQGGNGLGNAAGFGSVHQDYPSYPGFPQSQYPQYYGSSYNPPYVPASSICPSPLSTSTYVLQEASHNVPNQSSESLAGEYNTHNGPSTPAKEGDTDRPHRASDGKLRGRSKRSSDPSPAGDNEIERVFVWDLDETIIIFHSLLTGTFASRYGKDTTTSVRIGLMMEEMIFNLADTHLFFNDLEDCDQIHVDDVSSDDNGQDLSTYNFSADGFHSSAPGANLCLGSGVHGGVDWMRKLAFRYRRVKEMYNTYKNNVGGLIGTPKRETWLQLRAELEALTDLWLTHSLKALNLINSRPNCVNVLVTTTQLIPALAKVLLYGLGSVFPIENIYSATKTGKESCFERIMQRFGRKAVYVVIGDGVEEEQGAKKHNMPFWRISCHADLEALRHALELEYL
Target sequence (Q15475 whole entry, looked up): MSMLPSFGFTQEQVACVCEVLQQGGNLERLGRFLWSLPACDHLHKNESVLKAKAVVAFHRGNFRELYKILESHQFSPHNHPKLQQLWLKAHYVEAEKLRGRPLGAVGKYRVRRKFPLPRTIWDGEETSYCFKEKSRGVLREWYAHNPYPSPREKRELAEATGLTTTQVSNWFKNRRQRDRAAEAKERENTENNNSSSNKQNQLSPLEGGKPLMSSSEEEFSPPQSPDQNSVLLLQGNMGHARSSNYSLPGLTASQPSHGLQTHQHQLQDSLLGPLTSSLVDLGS
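Six1/Eya2 binding was read as AlphaScreen signal after compounds were pinned into GST-Six1 plus His-tagged Eya2 (5X stock 250/500 nM) in pH 8.0 Tris/NaCl/TCEP buffer, beads added, then incubated 1 h, 37 C, dark.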
JMJD2A Tudor inh = qHTS Assay for Inhibitors of JMJD2A-Tudor Domain. AlphaScreen JMJD2A-Tudor / H3K4me3 peptide binding. Potency, µM (doses to about 114 µM), most hits filed as inhibitors. 4.4% of 390,000 active; further: nearly all actives have a fitted effect of over 50% in size
HP1b binding inh = HTS for Inhibitors of HP1-beta Chromodomain Interactions with Methylated Histone Tails | AlphaScreen HP1-beta / biotin-H3K9me3 peptide binding | Chromobox protein homolog 1 (Homo sapiens), P83916 | AID 540317, 2011 | Potency, µM (doses to about 114 µM), hits mostly inhibitors | 0.56% of 390,000 active; further: nearly all actives have a fitted effect of over 70% in size
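Compound inhibition of the preformed complex between 50 nM HP1-beta and 50 nM biotinylated H3K9me3 peptide was read by AlphaScreen. Buffer was PBS pH 7.4 with 0.01% Tween-20. Incubations ran 30 min at room temperature, with 10 ug/mL donor/acceptor beads.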
BAZ2B block = qHTS Assay for Inhibitors of BAZ2B. Potency, µM (doses to about 114 µM), most hits filed as inhibitors. Bromodomain adjacent to zinc finger domain protein 2B (Homo sapiens), Q9UIF8. AlphaScreen BAZ2B-H3K14Ac peptide displacement. 4.4% of 360,000 active; further: nearly all actives have a fitted effect of over 60% in size
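Protein-peptide AlphaScreen: BAZ2B 50 nM, b-H3K14Ac 50 nM, 1x PBS pH 7.4 + 0.01% Tween-20. Preincubation 30 min RT; cpd 30 min RT (top 110 uM); beads 20 min RT, light-protected.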
Large screens that a line does not name were inactive; ! = repeats disagree. Compounds with a hit are over-represented: about 10% of the library has one in this group of screens. Unless noted, the call rests on the fitted dose curve; in most records, active means well fitted inhibition curve with a large enough effect; inconclusive means small, poorly fitted or top-dose-only effect; inactive means no such curve, though single readings can be large or run the other way.

COc1cccc(N=Nc2c(N)[nH]n3c(=O)c4c(nc23)CCCC4)c1	G9a block inconclusive, Six1-Eya2 inh -71
CCS(=O)(=O)N1Cc2ccccc2CC1C(=O)NC(C)C12CC3CC(CC(C3)C1)C2 (centres undefined)	G9a block 14.1µM
O=C(c1ccc([N+](=O)[O-])o1)N1CCN(Cc2ccccc2)CC1	none (no result: G9a block, CtBP-E1A blk)
CCOC1=C2CN(S(=O)(=O)c3ccc(C)cc3)[C@H](c3ccccc3)C[C@@H]2N(S(C)(=O)=O)[C@H](c2ccccc2)C1	none (no result: G9a block, JMJD2A Tudor inh, HP1b binding inh, BAZ2B block)
O=[N+]([O-])c1ccc(N2CCCCCC2)c(S(=O)(=O)N2CCCCC2)c1	BAZ2B block inconclusive (no result: G9a block)
CC(C)Oc1cc(N)c(Cl)cc1Cl	none
COc1ccc(-n2c(C)cc(-c3csc(NC(=O)c4ccc(S(=O)(=O)N(C)C)cc4)n3)c2C)cc1	none
C/C(=N\NC1=NCCN1)c1ccc(Cl)cc1	none
CN(C)c1ccc(/C=C/c2cccc[n+]2[O-])cc1	G9a block 50µM
NC(=S)N=Nc1c(O)n(CCCl)c2ccc(Br)cc12	CtBP-E1A blk inconclusive, BAZ2B block inconclusive
COc1ccccc1CNC(=O)/C=C/c1cc2c(cc1Br)OCO2	none
Cc1cc(=O)[nH]c(N/N=C/C2=C(N3CCOCC3)C(=C\c3ccc(Cl)cc3)/CC2)n1	G9a block 7.9µM
COc1ccc(NCc2cc3cc(OC)ccc3[nH]c2=O)cc1	G9a block inconclusive, Six1-Eya2 inh inconclusive, JMJD2A Tudor inh inconclusive, HP1b binding inh inconclusive
COc1ccc(CCNC(=O)c2c(O)c3ccccc3n(C)c2=O)cc1	none
c1ccc(-c2cc3n(c2)CCc2ccccc2-3)cc1	G9a block 3.16µM, JMJD2A Tudor inh inconclusive
COc1ccc(CN2CCN(Cc3ccc4cc(F)ccc4n3)CC2CCO)c(C)c1C (centres undefined)	G9a block 50µM
COc1ccc(C(=O)NCc2ccc3c(c2)CCN3C(C)=O)c(OC)c1	none (no result: CtBP-E1A blk, Six1-Eya2 inh)
O=C(Nc1cccc2nsnc12)c1ccc(-c2cccc(Cl)c2)o1	G9a block 25µM
COCCN=C1N[C@@H](c2cccc(C(F)(F)F)c2)C(C(=O)OC)=C(C)N1Cc1ccccc1	G9a block inconclusive, JMJD2A Tudor inh inconclusive
COc1ccc(C(=O)NNC(=S)NC(=O)c2ccco2)cc1	G9a block inconclusive
COc1ccc(N2C(=NC(=O)C(C)Oc3ccccc3)SC3CS(=O)(=O)CC32)cc1 (centres undefined)	none
O=C(O)c1cc(N/N=C/c2ccc(N3CCOCC3)cc2)ccc1Cl	BAZ2B block inconclusive (no result: CtBP-E1A blk)
Cc1ccc2c(c1)N(C(=O)c1ccco1)C(C)(C)c1ssc(=S)c1-2	G9a block 11.2µM, CtBP-E1A blk inconclusive, Six1-Eya2 inh inconclusive, JMJD2A Tudor inh 14.1µM, HP1b binding inh inconclusive, BAZ2B block 10µM
CCn1nnnc1NCc1ccc(SC)cc1	none
O=C(Nc1cc2c(cc1Br)OCCO2)c1cccnc1	none
O=C(Nc1sc2c(c1C(=O)NCc1cccnc1)CCCC2)c1cc(=O)c2ccccc2o1	none (no result: CtBP-E1A blk, Six1-Eya2 inh)
Cc1ccc(CN2CCN(/N=C/c3ccc(C)s3)CC2)c(C)c1	G9a block inconclusive, Six1-Eya2 inh inconclusive, JMJD2A Tudor inh 45µM, HP1b binding inh inconclusive, BAZ2B block 35µM
Cc1cc(C)n(C(=O)/C(C#N)=N\Nc2ccccc2[N+](=O)[O-])n1	none
CC(C)N(Cc1nc(-c2ccc3c(c2)OCO3)no1)Cc1nccn1C	none (no result: CtBP-E1A blk)
CCOc1ccc(NC(=S)NNC(=O)c2ccc(Br)cc2)cc1	G9a block 35µM, JMJD2A Tudor inh inconclusive
COc1ccc(Cn2c(=S)[nH]c3cc(OC)c(OC)cc3c2=O)cc1	none
COc1ccc2nc(C)cc(SCC(=O)N/N=C/c3ccc(O)cc3O)c2c1	CtBP-E1A blk -69.8, Six1-Eya2 inh -73.8
CCN(CC)CCNS(=O)(=O)c1ccc2[nH]cc(C(=O)O)c(=O)c2c1	G9a block inconclusive, JMJD2A Tudor inh 56.2µM, BAZ2B block inconclusive
O=C(N/N=C/c1ccc(F)cc1)c1cc(-c2ccco2)nc2ccccc12	G9a block inconclusive, Six1-Eya2 inh inconclusive, JMJD2A Tudor inh inconclusive, HP1b binding inh 22µM, BAZ2B block 2.8µM

Assay outcomes as filed in PubChem BioAssay.
